{"source": "paper PMC9911399", "about": "“Two distinct binding modes provide the RNA-binding protein RbFox with extraordinary sequence specificity”", "binders": {"B1": {"name": "AUGUAUC (DNA:RNA)", "RNA": "GGGAGACCGGAAUUCAGAUUGUCCAUGUAUCUUAAAUCCCGUCGUAGCCACCA", "DNA 1": "CAATCTGAATTCCGGTCTCCC", "DNA 2": "TGGTGGCTACGACGGGATT"}, "B2": {"name": "AUGUAGA (DNA:RNA)", "RNA": "B1 RNA with U30G, C31A", "DNA 1": "CAATCTGAATTCCGGTCTCCC", "DNA 2": "TGGTGGCTACGACGGGATT"}, "B3": {"name": "AUAUGUA (DNA:RNA)", "RNA": "B1 RNA with G27A, A29G, C31A", "DNA 1": "CAATCTGAATTCCGGTCTCCC", "DNA 2": "TGGTGGCTACGACGGGATT"}, "B4": {"name": "ACGUAUC (DNA:RNA)", "RNA": "B1 RNA with U26C", "DNA 1": "CAATCTGAATTCCGGTCTCCC", "DNA 2": "TGGTGGCTACGACGGGATT"}, "B5": {"name": "AUGUAAA (DNA:RNA)", "RNA": "B1 RNA with U30A, C31A", "DNA 1": "CAATCTGAATTCCGGTCTCCC", "DNA 2": "TGGTGGCTACGACGGGATT"}, "B6": {"name": "AUGUAUG (DNA:RNA)", "RNA": "B1 RNA with C31G", "DNA 1": "CAATCTGAATTCCGGTCTCCC", "DNA 2": "TGGTGGCTACGACGGGATT"}, "B7": {"name": "UAUUAUG (DNA:RNA)", "RNA": "B1 RNA with A25U, U26A, G27U, C31G", "DNA 1": "CAATCTGAATTCCGGTCTCCC", "DNA 2": "TGGTGGCTACGACGGGATT"}, "B8": {"name": "UAAGUUC (DNA:RNA)", "RNA": "B1 RNA with A25U, U26A, G27A, U28G, A29U", "DNA 1": "CAATCTGAATTCCGGTCTCCC", "DNA 2": "TGGTGGCTACGACGGGATT"}, "B9": {"name": "GGAUAGG (DNA:RNA)", "RNA": "B1 RNA with A25G, U26G, G27A, U30G, C31G", "DNA 1": "CAATCTGAATTCCGGTCTCCC", "DNA 2": "TGGTGGCTACGACGGGATT"}, "B10": {"name": "UUGUAUU (DNA:RNA)", "RNA": "B1 RNA with A25U, C31U", "DNA 1": "CAATCTGAATTCCGGTCTCCC", "DNA 2": "TGGTGGCTACGACGGGATT"}, "B11": {"name": "CCCGAGU (DNA:RNA)", "RNA": "B1 RNA with A25C, U26C, G27C, U28G, U30G, C31U", "DNA 1": "CAATCTGAATTCCGGTCTCCC", "DNA 2": "TGGTGGCTACGACGGGATT"}, "B12": {"name": "UCGCAUA (DNA:RNA)", "RNA": "B1 RNA with A25U, U26C, U28C, C31A", "DNA 1": "CAATCTGAATTCCGGTCTCCC", "DNA 2": "TGGTGGCTACGACGGGATT"}, "B13": {"name": "UCGCAGA (DNA:RNA)", "RNA": "B1 RNA with A25U, U26C, U28C, U30G, C31A", "DNA 1": "CAATCTGAATTCCGGTCTCCC", "DNA 2": "TGGTGGCTACGACGGGATT"}, "B14": {"name": "UCGCGCA (DNA:RNA)", "RNA": "B1 RNA with A25U, U26C, U28C, A29G, U30C, C31A", "DNA 1": "CAATCTGAATTCCGGTCTCCC", "DNA 2": "TGGTGGCTACGACGGGATT"}, "B15": {"name": "UCAGAUC (DNA:RNA)", "RNA": "B1 RNA with A25U, U26C, G27A, U28G", "DNA 1": "CAATCTGAATTCCGGTCTCCC", "DNA 2": "TGGTGGCTACGACGGGATT"}, "B16": {"name": "UCGCAUG (DNA:RNA)", "RNA": "B1 RNA with A25U, U26C, U28C, C31G", "DNA 1": "CAATCTGAATTCCGGTCTCCC", "DNA 2": "TGGTGGCTACGACGGGATT"}, "B17": {"name": "UCGCAUC (DNA:RNA)", "RNA": "B1 RNA with A25U, U26C, U28C", "DNA 1": "CAATCTGAATTCCGGTCTCCC", "DNA 2": "TGGTGGCTACGACGGGATT"}, "B18": {"name": "UGAACAA (DNA:RNA)", "RNA": "GGGAGACCGGAAUUCAGAUUGUCCUGAACAAUUAAAUCCCGUCGUAGCCACCA", "DNA 1": "CAATCTGAATTCCGGTCTCCC", "DNA 2": "TGGTGGCTACGACGGGATT"}, "B19": {"name": "AUUUACA (DNA:RNA)", "RNA": "B1 RNA with G27U, U30C, C31A", "DNA 1": "CAATCTGAATTCCGGTCTCCC", "DNA 2": "TGGTGGCTACGACGGGATT"}, "B20": {"name": "UGAUGCG (DNA:RNA)", "RNA": "B18 RNA with A28U, C29G, A30C, A31G", "DNA 1": "CAATCTGAATTCCGGTCTCCC", "DNA 2": "TGGTGGCTACGACGGGATT"}, "B21": {"name": "UUGUGGU (DNA:RNA)", "RNA": "B1 RNA with A25U, A29G, U30G, C31U", "DNA 1": "CAATCTGAATTCCGGTCTCCC", "DNA 2": "TGGTGGCTACGACGGGATT"}, "B22": {"name": "ACACGAA (DNA:RNA)", "RNA": "B18 RNA with U25A, G26C, A28C, C29G", "DNA 1": "CAATCTGAATTCCGGTCTCCC", "DNA 2": "TGGTGGCTACGACGGGATT"}, "B23": {"name": "GCGUAAC (DNA:RNA)", "RNA": "B1 RNA with A25G, U26C, U30A", "DNA 1": "CAATCTGAATTCCGGTCTCCC", "DNA 2": "TGGTGGCTACGACGGGATT"}, "B24": {"name": "GGACGCA (DNA:RNA)", "RNA": "B18 RNA with U25G, A28C, C29G, A30C", "DNA 1": "CAATCTGAATTCCGGTCTCCC", "DNA 2": "TGGTGGCTACGACGGGATT"}, "B25": {"name": "UUAGUGG (DNA:RNA)", "RNA": "B18 RNA with G26U, A28G, C29U, A30G, A31G", "DNA 1": "CAATCTGAATTCCGGTCTCCC", "DNA 2": "TGGTGGCTACGACGGGATT"}, "B26": {"name": "GCAUGCU (DNA:RNA)", "RNA": "B1 RNA with A25G, U26C, G27A, A29G, U30C, C31U", "DNA 1": "CAATCTGAATTCCGGTCTCCC", "DNA 2": "TGGTGGCTACGACGGGATT"}, "B27": {"name": "GCCAUGC (DNA:RNA)", "RNA": "B1 RNA with A25G, U26C, G27C, U28A, A29U, U30G", "DNA 1": "CAATCTGAATTCCGGTCTCCC", "DNA 2": "TGGTGGCTACGACGGGATT"}, "B28": {"name": "GCAUUGC (DNA:RNA)", "RNA": "B1 RNA with A25G, U26C, G27A, A29U, U30G", "DNA 1": "CAATCTGAATTCCGGTCTCCC", "DNA 2": "TGGTGGCTACGACGGGATT"}, "B29": {"name": "ACAUGCU (DNA:RNA)", "RNA": "B1 RNA with U26C, G27A, A29G, U30C, C31U", "DNA 1": "CAATCTGAATTCCGGTCTCCC", "DNA 2": "TGGTGGCTACGACGGGATT"}, "B30": {"name": "GACAUGC (DNA:RNA)", "RNA": "B1 RNA with A25G, U26A, G27C, U28A, A29U, U30G", "DNA 1": "CAATCTGAATTCCGGTCTCCC", "DNA 2": "TGGTGGCTACGACGGGATT"}, "B31": {"name": "CGCAUGC (DNA:RNA)", "RNA": "B18 RNA with U25C, A27C, C29U, A30G, A31C", "DNA 1": "CAATCTGAATTCCGGTCTCCC", "DNA 2": "TGGTGGCTACGACGGGATT"}, "B32": {"name": "GUCAUGC (DNA:RNA)", "RNA": "B1 RNA with A25G, G27C, U28A, A29U, U30G", "DNA 1": "CAATCTGAATTCCGGTCTCCC", "DNA 2": "TGGTGGCTACGACGGGATT"}, "B33": {"name": "GGCAUGC (DNA:RNA)", "RNA": "B18 RNA with U25G, A27C, C29U, A30G, A31C", "DNA 1": "CAATCTGAATTCCGGTCTCCC", "DNA 2": "TGGTGGCTACGACGGGATT"}, "B34": {"name": "GUCCGCU (DNA:RNA)", "RNA": "B1 RNA with A25G, G27C, U28C, A29G, U30C, C31U", "DNA 1": "CAATCTGAATTCCGGTCTCCC", "DNA 2": "TGGTGGCTACGACGGGATT"}}, "note": "Residue numbers refer to the chain shown, from its start. Whole data set: some 16,000 sequences, median “ka relative to ugcaugu” near 0.096, cut for the highest 2% near 0.35. The entries come from a sample that favours the highest values as a whole."}
{"target": "T1, RBFOX1 RRM RbFoxmut (Fox-RRM*) (Homo sapiens, UniProt Q9NWB1 109-208, R118D;E147R;N151S;E152T)", "T1 sequence": "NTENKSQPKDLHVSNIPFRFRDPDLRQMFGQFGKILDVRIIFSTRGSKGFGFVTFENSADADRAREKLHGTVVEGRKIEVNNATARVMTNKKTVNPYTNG", "test": "EMSA; HiTS-Eq, 1 nM pool, 10 min; buffer printed only for the single-RNA assays: 10 mM Tris pH 7.5, 150 mM NaCl, 3.4 mM EDTA, 0.001% NP-40, 30 C", "settings": "tags: His6 N-terminal (pET28a); label: 5' 32P", "in_short": "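Purified RbFox RRM (wild type or mutant) was equilibrated for 10 min in 50 µL with 1 nM of a 5′-radiolabelled pool of RNA with 7 randomized nucleotides, its flanks annealed to DNA oligonucleotides, across increasing protein concentrations. Free RNA was separated by 8% native PAGE, excised, reverse-transcribed, PCR-barcoded and sequenced on an Illumina HiSeq 2500. Relative association constants came from read-count changes of each variant against the control reaction, normalised to the cognate motif.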"}
{"binder": "B1", "binding signal": "0.407 KA relative to UGCAUGU"}
{"binder": "B2", "binding signal": "0.152 KA relative to UGCAUGU"}
{"binder": "B3", "binding signal": "0.261 KA relative to UGCAUGU"}
{"binder": "B4", "binding signal": "0.185 KA relative to UGCAUGU"}
{"binder": "B5", "binding signal": "0.169 KA relative to UGCAUGU"}
{"binder": "B6", "binding signal": "1.19 KA relative to UGCAUGU"}
{"binder": "B7", "binding signal": "0.158 KA relative to UGCAUGU"}
{"binder": "B8", "binding signal": "0.0634 KA relative to UGCAUGU"}
{"binder": "B9", "binding signal": "0.0913 KA relative to UGCAUGU"}
{"binder": "B10", "binding signal": "0.171 KA relative to UGCAUGU"}
{"binder": "B11", "binding signal": "0.094 KA relative to UGCAUGU"}
{"binder": "B12", "binding signal": "0.125 KA relative to UGCAUGU"}
{"binder": "B13", "binding signal": "0.0842 KA relative to UGCAUGU"}
{"binder": "B14", "binding signal": "0.104 KA relative to UGCAUGU"}
{"binder": "B15", "binding signal": "0.0785 KA relative to UGCAUGU"}
{"binder": "B16", "binding signal": "1.06 KA relative to UGCAUGU"}
{"binder": "B17", "binding signal": "0.597 KA relative to UGCAUGU"}
{"binder": "B18", "binding signal": "0.047 KA relative to UGCAUGU"}
{"binder": "B19", "binding signal": "0.119 KA relative to UGCAUGU"}
{"binder": "B20", "binding signal": "0.141 KA relative to UGCAUGU"}
{"binder": "B21", "binding signal": "0.164 KA relative to UGCAUGU"}
{"binder": "B22", "binding signal": "0.0925 KA relative to UGCAUGU"}
{"binder": "B23", "binding signal": "0.0833 KA relative to UGCAUGU"}
{"binder": "B24", "binding signal": "0.12 KA relative to UGCAUGU"}
{"binder": "B25", "binding signal": "0.0929 KA relative to UGCAUGU"}
{"binder": "B26", "binding signal": "0.736 KA relative to UGCAUGU"}
{"binder": "B27", "binding signal": "0.109 KA relative to UGCAUGU"}
{"binder": "B28", "binding signal": "0.134 KA relative to UGCAUGU"}
{"binder": "B29", "binding signal": "0.102 KA relative to UGCAUGU"}
{"binder": "B30", "binding signal": "0.0819 KA relative to UGCAUGU"}
{"binder": "B31", "binding signal": "0.951 KA relative to UGCAUGU"}
{"binder": "B32", "binding signal": "0.19 KA relative to UGCAUGU"}
{"binder": "B33", "binding signal": "0.739 KA relative to UGCAUGU"}
{"binder": "B34", "binding signal": "0.11 KA relative to UGCAUGU"}
